Shown are actives, neighbours in structure and some others; about 0.92% of the full set was active somewhere.
MEP2 TOR yeast: alters MEP2-GFP fluorescence in TOR pathway yeast screen; AID 2016; hit rate 0.51% among 330,000; GFP response vs DMSO, % at 10 µM; S. cerevisiae MEP2-GFP strain, flow cytometry GFP, 3 h; 100% = DMSO control level;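 active = GFP response versus DMSO above a set limit, roughly screen mean plus 3 SD, cut at about 180% in these data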;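 note: median GFP fluorescence of the barcode-gated MEP2-GFP cells per well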
CIT2 TOR yeast: modulators of TOR pathway CIT2-GFP in S. cerevisiae | S. cerevisiae CIT2-GFP strain, flow cytometry, 3 h; 100 means same as DMSO wells | GFP response vs DMSO, % at 10 µM | hit rate 0.065% among 320,000;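 active = GFP response relative to DMSO above a set limit, near the screen mean plus 3 SD, cut at about 150% in these data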;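 note: ratio of well median GFP fluorescence to mean of DMSO wells on the plate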
LAP4 TOR yeast: yeast TOR pathway LAP4-GFP modulation; S. cerevisiae LAP4-GFP multiplex, flow cytometry GFP, 3 h; median GFP as percent of DMSO wells; GFP response vs DMSO, % at 10 µM; hit rate 0.34% among 320,000;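 active = GFP response vs DMSO above a set limit, about the screen mean plus 3 SD, cut at about 150% in these data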
RPL19A TOR yeast: alters RPL19A-GFP fluorescence in TOR pathway yeast screen | S. cerevisiae RPL19A-GFP strain, flow cytometry, 3 h; stronger effect = lower value | percent response vs DMSO, % at 10 µM | hit rate 0.3% among 330,000 | AID 2025;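 active = percent response vs DMSO below 50%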;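 note: median channel GFP fluorescence of the barcoded RPL19A-GFP strain; lower means less RPL19A-GFP as with rapamycin TOR inhibition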
AGP1-GFP MLPCN: alters AGP1-GFP fluorescence in TOR pathway yeast screen | S. cerevisiae AGP1-GFP multiplex flow cytometry, 3 h; GFP as percent of DMSO wells | GFP response vs DMSO, % at 10 µM | hit rate 0.02% among 320,000;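 active = GFP response relative to DMSO above a set limit, near screen average plus 3 SD, cut at about 150% in these data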;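 note: median GFP channel fluorescence of the gated AGP1 strain per well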
LAP4-GFP pick2: second confirmation of modulators of TOR reporter LAP4-GFP in yeast; S. cerevisiae LAP4-GFP strain, flow cytometry GFP, 3 h; shares compounds with LAP4 TOR yeast; GFP response vs DMSO, % at 10 µM; AID 2621; hit rate 20% among 590;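 active = GFP signal as percent of the solvent control above about 150%, meaning raised reporter expression, limit read from the data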
MEP2 cherry2: second confirmation of modulators of TOR reporter MEP2-GFP in yeast. shares compounds with LAP4 TOR yeast. S. cerevisiae MEP2-GFP strain, flow cytometry GFP, 3 h. GFP response vs DMSO, % at 10 µM. hit rate 10% among 590. AID 2622;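 active = GFP signal above 150% of the solvent control wells, that is a rise of more than half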;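 note: median channel GFP fluorescence of all gated yeast cells per well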
RPL19A GFP CP2: yeast RPL19A-GFP TOR reporter modulation, second cherry pick; shares compounds with LAP4 TOR yeast; S. cerevisiae RPL19A-GFP strain, flow cytometry GFP, 3 h; stronger effect = lower value; 100% means same as DMSO wells; GFP response vs DMSO, % at 10 µM; hit rate 3% among 590;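 active = under 65% GFP response relative to DMSO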;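 note: median GFP channel fluorescence per well over the all cells gate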
CIT2 GFP CP2: second confirmation of modulators of TOR reporter CIT2-GFP in yeast; shares compounds with LAP4 TOR yeast; GFP response vs DMSO, % at 10 µM; hit rate 8% among 590; S. cerevisiae CIT2-GFP strain, flow cytometry GFP, 3 h; DMSO control wells read 100%;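 active = GFP response vs DMSO above about 150%, limit read from the data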;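 note: median green fluorescence per well over all gated yeast cells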
AGP1 GFP CP2: reconfirmed modulator of AGP1-GFP TOR reporter in yeast; shares compounds with LAP4 TOR yeast; S. cerevisiae AGP1-GFP strain, flow cytometry GFP, 3 h; percent response vs DMSO, % at 10 µM; 590 tested, under 10 active; AID 2643;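 active = over 150 percent of DMSO response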;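 note: median GFP channel fluorescence over all cells without mother daughter split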
Yeast autofluor: compound is autofluorescent in yeast s288c cells. fluorescence change (kMESF span) at 33 µM. 610 tested, under 10 active. shares compounds with LAP4 TOR yeast. S. cerevisiae s288c, 520 nm autofluorescence, flow cytometry, 3 h; stronger effect = higher value; zero means same as solvent-only cells;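 active = fluorescence span over the dose series, or activity score, above about 33, limit read from the data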
Yeast autofl DR: yeast s288c autofluorescence artifact in dose response; shares compounds with LAP4 TOR yeast; S. cerevisiae s288c parental, compound autofluorescence, flow cytometry, 3 h; fluorescence change (span) at 33 µM; 110 tested, under 10 active; AID 488829;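 active = fluorescence change span, or the activity score built from it, above 25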
TORC1 bypass: compounds blocking wildtype yeast growth but not TORC1 bypass cells | shares compounds with LAP4 TOR yeast | S. cerevisiae BY4741 spot growth rating, 48-72 h; stronger effect = lower value | growth rating (0-3) at 30 µM | 120 tested, under 10 active | AID 504456;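 active = growth rating at most 1 for wild type yeast while the TORC1 bypass strain still grows fully, rated 3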
A number is an active result; n = inactive; x = not tested or not shown.

SMILES | MEP2 TOR yeast | CIT2 TOR yeast | LAP4 TOR yeast | RPL19A TOR yeast | AGP1-GFP MLPCN | LAP4-GFP pick2 | MEP2 cherry2 | RPL19A GFP CP2 | CIT2 GFP CP2 | AGP1 GFP CP2 | Yeast autofluor | others
O=C(OC1CSc2nc3ccccc3n2C1)c1ccco1 (stereo unspecified) | 283 | n | n | 18 | n | n | n | n | n | n | x
Cc1ccc(/C=C2/SC(=S)N(C3CCCCC3)C2=O)o1 | n | n | 158 | n | n | x | x | x | x | x | n
CC(C)(C)S(=O)(=O)c1cnc2c(-c3ccc(F)cc3)cnn2c1N | n | n | n | n | n | x | x | x | x | x | x
CC1CN(S(=O)(=O)c2ccc(C(=O)N(CCCN(C)C)c3nc4c(Cl)cccc4s3)cc2)CC(C)O1 (stereo unspecified) | n | n | n | n | n | x | x | x | x | x | x
Cc1ccc2nc(-c3ccc(NC(=S)NC4CC(C)(C)NC(C)(C)C4)cc3)sc2c1 | n | n | n | n | n | n | n | n | n | n | x
CCOC(=O)N1CCN(C(=O)CSc2ccc(-c3ccc(OC)c(OC)c3)nn2)CC1 | n | n | n | n | n | x | x | x | x | x | x
Cc1cccc(Nc2nc(-c3ccccn3)cs2)n1 | n | n | 173.0 | n | n | x | x | x | x | x | n
Cc1ccc(C(=O)NCCC(=O)N2CCC3(CC2)NCCc2[nH]cnc23)cc1 | n | n | n | n | n | x | x | x | x | x | x
CCOC(=O)c1c(CSCc2ccccc2)oc2ccc(O)c(CN(C)C)c12 | n | n | n | n | n | n | n | n | n | n | x
O=C(C1CCCN(c2ncnc3c2nc2n3CCCCC2)C1)N1CCN(c2ccccc2F)CC1 (stereo unspecified) | n | n | n | n | n | x | x | x | x | x | x
O=c1oc(Cl)c(Cl)c2ccccc12 | n | n | 191 | n | n | n | n | n | n | n | x
N/C(=N\OC(=O)c1ccccc1Cl)c1ccc(Cl)cc1 | n | 168.8 | n | n | n | x | x | x | x | x | n
CCOC(=O)c1cccc(NC(=O)Cn2nc(C)n3cccc3c2=O)c1 | n | n | n | n | n | x | x | x | x | x | x
Cc1[nH]n(-c2ncc(-c3ccccc3)s2)c(=O)c1C(c1ccc(Cl)cc1)C(C#N)C#N (stereo unspecified) | n | n | 154.9 | n | n | x | x | x | x | x | n
O=C(Nc1ccc(NC(=O)c2cc3ccccc3o2)cc1)c1ccco1 | n | n | n | n | n | x | x | x | x | x | n
CCOc1ccc(C(Nc2cccnc2)c2cc(Cl)c3cccnc3c2O)cc1 (stereo unspecified) | n | n | 224 | n | n | x | x | x | x | x | n
Cc1cccc(NC(=O)c2nc[nH]c2C(=O)NCC(=O)OC(C)(C)C)c1 | n | n | 168.4 | n | n | n | n | n | n | n | x
CC1CCN(CCCNC(=O)C2CCC(CNS(=O)(=O)c3ccccc3)CC2)CC1 (stereo unspecified) | n | n | n | n | n | x | x | x | x | x | x
CC(C)(C)NC(=O)CSc1nnc(C2CC2)n1-c1ccccc1 | n | n | n | n | n | x | x | x | x | x | x
Cc1c(NC(=O)CSc2nc(N)cc(N)n2)c(=O)n(-c2ccccc2)n1C | n | n | n | n | n | x | x | x | x | x | x
NC(=O)c1ccccc1OCC(=O)NS(=O)(=O)c1ccc(Cl)cc1 | n | n | n | n | n | x | x | x | x | x | x
CCSc1ccc(-c2nn(-c3ccccc3)cc2/C=C(/C#N)C(=O)NC)cc1 | n | n | n | n | n | n | n | n | n | n | x
CC(Oc1cc2oc(=O)c3c(c2cc1Cl)CCC3)C(=O)NCCN1CCOCC1 (stereo unspecified) | n | n | n | n | n | n | n | n | n | n | n
CC(C)(C)OC(=O)N1CCC(C(=O)Nc2ccc3c(c2)CCC3)CC1 | n | n | n | n | n | x | x | x | x | x | x
CCOC(=O)c1c(-c2ccccc2)csc1NC(=O)c1cc(-c2ccccc2OC)on1 | n | n | n | n | n | x | x | x | x | x | x
O=C(c1ccc(C(=O)N2CCCc3ccccc32)s1)N1CCCc2ccccc21 | n | n | 171 | n | n | n | 164 | n | n | n | n | Yeast autofl DR=n;TORC1 bypass=n
CS(=O)(=O)c1sc(C#N)c2c1C(=O)CC(c1ccccc1)C2 (stereo unspecified) | n | n | 209 | n | n | x | x | x | x | x | n
O=C(Nc1cccc(F)c1)c1ccc(-c2ccccc2Cl)o1 | n | n | n | n | n | x | x | x | x | x | x
COc1ccc(C(=O)NNC(=S)NC(=O)/C=C/c2cccs2)cc1 | n | n | 186 | n | n | x | x | x | x | x | n | Yeast autofl DR=n;TORC1 bypass=n
COc1ccc(-c2cc3nc4n(c(=O)c3s2)CCC4)cc1 | n | n | n | n | n | n | n | 64 | n | n | n
